Results filed as inconclusive are left out. The source made the active and inactive calls. Calls come from the whole dose curve; as a rule, active = well fitted curve in the direction sought with a large enough effect in the repeat runs; inconclusive = weak or mixed curves; inactive = no such curve, though single readings can be large; an effect the other way counts as inactive or inconclusive.
Key:
[1] = A CellTox Green Cytotoxicity Assay to monitor cytotoxicity in HEK293 cells - 40 hour (AID 1224871); conditions: CellTox Green fluorescence; series mostly up to 76.8 µM; note: nearly all actives have a fitted effect of over 45% in size; note: potency is the fitted concentration of half-maximal effect
In short: (§1)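 Fluorescence from a DNA-binding dye excluded by viable cells was measured repeatedly in the same HEK293 wells (600 cells/well) during continuous compound exposure at 37 C. Each assay gives one read point: 0, 8, 16, 24, 32 or 40 h.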

[2] = qHTS RealTime-Glo MT Cell Viability Assay in HEK293 cells - 16 hour (AID 1224872); conditions: RealTime-Glo luminescence; series mostly up to 76.8 µM; note: nearly all actives have a fitted effect of over 50% in size; note: potency is the fitted concentration of half-maximal effect
In short: (§2)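 Assay medium contained NanoLuc luciferase plus cell-permeant prosubstrate, added with HEK293 cells at 600 cells/well. After 5 h at 37 C/5% CO2 compounds were added; plates stayed at 37 C for 40 h with serial luminescence reads.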

[3] = qHTS RealTime-Glo MT Cell Viability Assay in HepG2 cells - 8 hour (AID 1224873); conditions: RealTime-Glo luminescence; series mostly up to 76.8 µM; note: nearly all actives have a fitted effect of over 55% in size; note: potency is the fitted concentration of half-maximal effect
In short: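 Real-time viability: cells seeded at 600 per well together with NanoLuc and cell-permeant prosubstrate, compounds added after 5 h incubation. Luminescence tracked at 0, 8, 16, 24, 32 and 40 h of exposure.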

[4] = A CellTox Green Cytotoxicity Assay to monitor cytotoxicity in HEK293 cells - 24 hour (AID 1224875); conditions: CellTox Green fluorescence; series mostly up to 76.8 µM; note: nearly all actives have a fitted effect of over 45% in size; note: potency is the fitted concentration of half-maximal effect
In short: as §1

[5] = A CellTox Green Cytotoxicity Assay to monitor cytotoxicity in HepG2 cells - 16 hour (AID 1224876); conditions: CellTox Green fluorescence; series mostly up to 76.8 µM; note: nearly all actives have a fitted effect of over 45% in size; note: potency is the fitted concentration of half-maximal effect
In short: (§3)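 Real-time cytotoxicity: fluorescence of a cell-impermeant cyanine dye binding DNA of dead HepG2 cells, measured repeatedly (0–40 h) during compound exposure at 37 C. Cells seeded 600/well with reagent, dosed after 5 h.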

[6] = qHTS RealTime-Glo MT Cell Viability Assay in HepG2 cells - 32 hour (AID 1224877); conditions: RealTime-Glo luminescence; series mostly up to 76.8 µM; note: nearly all actives have a fitted effect of over 55% in size; note: potency is the fitted concentration of half-maximal effect
In short: (§4)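 qHTS, HepG2, 600 cells/well, RealTime-Glo (NanoLuc + prosubstrate) added with cells; 5 h preincubation; DMSO compound addition; 37 C; luminescence at 0/8/16/24/32/40 h.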

[7] = A CellTox Green Cytotoxicity Assay to monitor cytotoxicity in HepG2 cells - 24 hour (AID 1224878); conditions: CellTox Green fluorescence; series mostly up to 76.8 µM; note: nearly all actives have a fitted effect of over 45% in size; note: potency is the fitted concentration of half-maximal effect
In short: as §3

[8] = A CellTox Green Cytotoxicity Assay to monitor cytotoxicity in HepG2 cells - 40 hour (AID 1224879); conditions: CellTox Green fluorescence; series mostly up to 76.8 µM; note: nearly all actives have a fitted effect of over 40% in size; note: potency is the fitted concentration of half-maximal effect
In short: as §3

[9] = qHTS RealTime-Glo MT Cell Viability Assay in HEK293 cells - 0 hour (AID 1224880); conditions: RealTime-Glo luminescence; series mostly up to 76.8 µM
In short: (§5)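 Luminescence, which tracks viable cell number through reduction of the prosubstrate to a NanoLuc substrate, was read over continuous 37 C culture. Cells (600/well) were premixed with reagent and rested 5 h before 23 nL of compound in DMSO was pinned.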

[10] = A CellTox Green Cytotoxicity Assay to monitor cytotoxicity in HEK293 cells - 32 hour (AID 1224881); conditions: CellTox Green fluorescence; series mostly up to 76.8 µM; note: nearly all actives have a fitted effect of over 40% in size; note: potency is the fitted concentration of half-maximal effect
In short: as §1

[11] = A CellTox Green Cytotoxicity Assay to monitor cytotoxicity in HepG2 cells - 0 hour (AID 1224882); conditions: CellTox Green fluorescence; series mostly up to 76.8 µM; note: nearly all actives have a fitted effect of over 35% in size; note: potency is the fitted concentration of half-maximal effect
In short: as §3

[12] = A CellTox Green Cytotoxicity Assay to monitor cytotoxicity in HepG2 cells - 32 hour (AID 1224883); conditions: CellTox Green fluorescence; series mostly up to 76.8 µM; note: nearly all actives have a fitted effect of over 50% in size; note: potency is the fitted concentration of half-maximal effect
In short: as §3

[13] = qHTS RealTime-Glo MT Cell Viability Assay in HepG2 cells - 16 hour (AID 1224885); conditions: RealTime-Glo luminescence; series mostly up to 76.8 µM; note: nearly all actives have a fitted effect of over 50% in size; note: potency is the fitted concentration of half-maximal effect
In short: as §4

[14] = qHTS RealTime-Glo MT Cell Viability Assay in HEK293 cells - 24 hour (AID 1224886); conditions: RealTime-Glo luminescence; series mostly up to 76.8 µM; note: nearly all actives have a fitted effect of over 50% in size; note: potency is the fitted concentration of half-maximal effect
In short: as §2

[15] = qHTS RealTime-Glo MT Cell Viability Assay in HEK293 cells - 8 hour (AID 1224887); conditions: RealTime-Glo luminescence; series mostly up to 76.8 µM; note: nearly all actives have a fitted effect of over 50% in size; note: potency is the fitted concentration of half-maximal effect
In short: as §5

[16] = A CellTox Green Cytotoxicity Assay to monitor cytotoxicity in HEK293 cells - 16 hour (AID 1224888); conditions: CellTox Green fluorescence; series mostly up to 76.8 µM; note: nearly all actives have a fitted effect of over 35% in size; note: potency is the fitted concentration of half-maximal effect
In short: as §1

[17] = qHTS RealTime-Glo MT Cell Viability Assay in HepG2 cells - 0 hour (AID 1224889); conditions: RealTime-Glo luminescence; series mostly up to 76.8 µM; note: nearly all actives have a fitted effect of over 50% in size
In short: as §4

[18] = A CellTox Green Cytotoxicity Assay to monitor cytotoxicity in HepG2 cells - 8 hour (AID 1224890); conditions: CellTox Green fluorescence; series mostly up to 76.8 µM; note: nearly all actives have a fitted effect of over 45% in size; note: potency is the fitted concentration of half-maximal effect
In short: as §3

[19] = qHTS RealTime-Glo MT Cell Viability Assay in HEK293 cells - 40 hour (AID 1224874); conditions: RealTime-Glo luminescence; max response: stronger effect = lower value; note: nearly all actives have a fitted effect of over 50% in size; note: potency is the fitted concentration of half-maximal effect
In short: as §5

[20] = A CellTox Green Cytotoxicity Assay to monitor cytotoxicity in HEK293 cells - 8 hour (AID 1224884); conditions: CellTox Green fluorescence; series mostly up to 76.8 µM; note: nearly all actives have a fitted effect of over 35% in size; note: potency is the fitted concentration of half-maximal effect
In short: as §1
% is set by controls: 0 for no effect and ±100 for the full control effect.

CCOP(=O)(OCC)Oc1cc(C)nc(C(C)C)n1
inactive: Potency [1] | Potency [2] | Potency [3] | Potency [4] | Potency [5] | Potency [6] | Potency [7] | Potency [8] | Potency [9] | Potency [10] | Potency [11] | Potency [12] | Potency [13] | Potency [14] | Potency [15] | Potency [16] | Potency [17] | Potency [18]

CCOC(=O)Cc1ccccc1
inactive: Potency [1] | Potency [2] | Potency [3] | Potency [4] | Potency [5] | Potency [6] | Potency [7] | Potency [8] | Potency [9] | Potency [10] | Potency [11] | Potency [12] | Potency [13] | Potency [15] | Potency [16] | Potency [17] | Potency [18]

COc1ccc(Cc2nccc3cc(OC)c(OC)cc23)cc1OC
inactive: Potency [1] | Potency [4] | Potency [5] | Potency [7] | Potency [10] | Potency [11] | Potency [12] | Potency [16] | Potency [17] | Potency [18]
active: Potency [2] 4.77 µM | Potency [3] 10.7 µM | Potency [19] 5.35 µM | Potency [14] 4.77 µM | Potency [15] 4.77 µM

CCN(CC)C(=O)N[C@@H]1C=C2c3cccc4[nH]cc(c34)C[C@@H]2N(C)C1
inactive: Potency [1] | Potency [2] | Potency [3] | Potency [4] | Potency [5] | Potency [6] | Potency [7] | Potency [8] | Potency [9] | Potency [10] | Potency [11] | Potency [12] | Potency [20] | Potency [13] | Potency [14] | Potency [15] | Potency [16] | Potency [17] | Potency [18]

Cc1cnc2c(C(=O)O)c(Cl)ccc2c1
inactive: Potency [1] | Potency [2] | Potency [3] | Potency [4] | Potency [5] | Potency [6] | Potency [7] | Potency [8] | Potency [10] | Potency [11] | Potency [12] | Potency [20] | Potency [13] | Potency [14] | Potency [15] | Potency [16] | Potency [17] | Potency [18]

CCN(CC)Cc1nccn1-c1ccc([N+](=O)[O-])cc1C(=O)c1ccccc1Cl
inactive: Potency [1] | Potency [2] | Potency [3] | max response [19] -11.1% | Potency [4] | Potency [5] | Potency [7] | Potency [8] | Potency [9] | Potency [10] | Potency [11] | Potency [12] | Potency [13] | Potency [14] | Potency [15] | Potency [16] | Potency [17] | Potency [18]

CCCCCCC[CH2][Sn]([Cl])([Cl])[CH2]CCCCCCC
inactive: Potency [1] | Potency [2] | Potency [3] | Potency [4] | Potency [5] | Potency [6] | Potency [7] | Potency [8] | Potency [9] | Potency [10] | Potency [11] | Potency [12] | Potency [20] | Potency [13] | Potency [14] | Potency [15] | Potency [16] | Potency [17] | Potency [18]

CSSC
active: Potency [8] 7.86 µM
inactive: Potency [1] | Potency [2] | Potency [3] | Potency [4] | Potency [5] | Potency [6] | Potency [7] | Potency [10] | Potency [11] | Potency [12] | Potency [20] | Potency [13] | Potency [15] | Potency [16] | Potency [17] | Potency [18]

CCNS(=O)(=O)C(F)(F)C(F)(F)C(F)(F)C(F)(F)C(F)(F)C(F)(F)C(F)(F)C(F)(F)F
inactive: Potency [1] | Potency [2] | Potency [3] | Potency [4] | Potency [5] | Potency [6] | Potency [7] | Potency [8] | Potency [9] | Potency [10] | Potency [11] | Potency [12] | Potency [20] | Potency [13] | Potency [14] | Potency [15] | Potency [16] | Potency [17] | Potency [18]

c1csc(-c2ccc(-c3cccs3)s2)c1
inactive: Potency [1] | Potency [2] | Potency [3] | max response [19] -2.2% | Potency [5] | Potency [6] | Potency [7] | Potency [8] | Potency [9] | Potency [11] | Potency [12] | Potency [20] | Potency [13] | Potency [14] | Potency [15] | Potency [16] | Potency [17] | Potency [18]

Nc1nc(N)c(N)c(N)n1
inactive: Potency [2] | Potency [3] | max response [19] 10.2% | Potency [13] | Potency [14] | Potency [15] | Potency [17]
active: Potency [1] 49.2 µM | Potency [4] 49.2 µM | Potency [5] 55.2 µM | Potency [7] 55.2 µM | Potency [8] 55.2 µM | Potency [10] 49.2 µM | Potency [11] 49.2 µM | Potency [12] 55.2 µM | Potency [20] 49.2 µM | Potency [16] 55.2 µM | Potency [18] 49.2 µM

C#CC1(O)CCCCC1
inactive: Potency [1] | Potency [2] | Potency [3] | max response [19] 19.4% | Potency [4] | Potency [6] | Potency [9] | Potency [10] | Potency [11] | Potency [20] | Potency [13] | Potency [14] | Potency [15] | Potency [16] | Potency [17]

COc1cnc(OC)n2nc(NS(=O)(=O)c3c(OCC(F)F)cccc3C(F)(F)F)nc12
inactive: Potency [1] | Potency [2] | Potency [3] | Potency [4] | Potency [5] | Potency [6] | Potency [7] | Potency [8] | Potency [9] | Potency [10] | Potency [11] | Potency [12] | Potency [20] | Potency [13] | Potency [14] | Potency [15] | Potency [16] | Potency [17] | Potency [18]

CC(=O)[O][Pb]([c]1ccccc1)([c]1ccccc1)[c]1ccccc1
inactive: Potency [11]
active: Potency [1] 2.45 µM | Potency [2] 0.49 µM | Potency [19] 0.389 µM | Potency [4] 3.89 µM | Potency [5] 1.95 µM | Potency [6] 0.977 µM | Potency [7] 1.38 µM | Potency [8] 0.977 µM | Potency [10] 3.09 µM | Potency [12] 0.871 µM | Potency [20] 11 µM | Potency [13] 1.55 µM | Potency [14] 0.436 µM | Potency [15] 3.47 µM | Potency [16] 4.9 µM | Potency [18] 3.89 µM

CO/N=C(/C1=NOCCO1)c1ccccc1Oc1ncnc(Oc2ccccc2Cl)c1F
inactive: Potency [1] | Potency [2] | Potency [3] | Potency [4] | Potency [5] | Potency [7] | Potency [8] | Potency [9] | Potency [10] | Potency [11] | Potency [12] | Potency [14] | Potency [15] | Potency [16] | Potency [17] | Potency [18]

O=C(O)CCCCCCNC1c2ccccc2CCc2ccccc21
inactive: Potency [1] | Potency [2] | max response [19] 11.4% | Potency [4] | Potency [5] | Potency [6] | Potency [7] | Potency [9] | Potency [10] | Potency [11] | Potency [12] | Potency [20] | Potency [13] | Potency [14] | Potency [15] | Potency [16] | Potency [17]

From PubChem BioAssay (Tox21)
